36 compounds from PubChem BioAssay can be followed below.

This experiment in a line: probe aLefty2 binding to arrayed compounds – biochemical, biotinylated probe, 635/667 nm fluorescence, primary screen (AID 1094).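 Also: score merges spot fluorescence near 667 nm with spot signal-to-noise ratio.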 Particulars: small-molecule microarray, higher = more signal.
As for `COC(=O)[C@@]1(Cc2ccc(F)cc2)[C@H]2c3cc(C(=O)N4CCCC4)n(CCc4c[nH]c5ccc(OC)cc45)c3C[C@H]2CN1C(=O)c1ccccc1`, the composite z-score came out at 0.957.
To `COCCOC(=O)N1C(=O)[C@@]2(c3cc(C#CC4(O)CCCCCC4)ccc31)[C@H](C(=O)N1CCCCCCC1)[C@H]1C(=O)O[C@H](c3ccccc3)[C@H](c3ccccc3)N1[C@@H]2c1ccc(OCCO)cc1` belongs 1.77; to `COC(=O)Cn1c(C(=O)N2CCCC2)cc2c1C[C@H]1CN(C(=O)c3ccccc3)[C@@](Cc3ccc(F)cc3)(C(=O)OC)[C@@H]21`, -0.0199; to `NC(=O)N1C(=O)C2C(C1=O)C1C=C(c3ccc(CO)cc3)C2C(C2CC2)N1Cc1sc2ccccc2c1Cl` (stereo unspecified), 0.0139.
In the case of `CC=CC(O)C1C=CC2C(=O)N(C)C(=O)C2N1Nc1ccc([N+](=O)[O-])cc1[N+](=O)[O-]` (stereo unspecified), the composite z-score was -0.0478.
In the case of `CN(C)CCCNC(=O)[C@@]1(c2ccc([N+](=O)[O-])cc2)CC(=O)N(CC23CC4CC(CC(C4)C2)C3)[C@@H]1c1ccc(CO)cc1`, the composite z-score was 0.969.
In the case of `C=CC1c2cc(O)c(OC)cc2CCN1Cc1sc2ccccc2c1Cl` (stereo unspecified), the composite z-score came to 0.233.
For the compound `CC(C)C(=C=CC[C@@H](O)c1ccccc1OCCO)C[C@@H](O)COCc1ccccc1`, the composite z-score was -0.139.
To `C=CCN1C(=O)[C@]2(CC=C)N=C(c3ccc(OCCCO)cc3)O[C@@H]2c2ccccc21` belongs 0.266; to `Cc1ccc(S[C@]2(C(=O)NCc3ccccc3)CC(=O)N(C(C)C)[C@@H]2c2ccc(CO)cc2I)cc1`, 0.299; to `CO[C@H]1O[C@H](CO)[C@@H](OC(=O)Nc2ccc(C(F)(F)F)cc2)[C@H](OC(=O)Nc2ccc3c(c2)OCO3)[C@H]1OC(=O)Nc1ccc2c(c1)OCO2`, 0.0631.
The compound `CN1C2C=C(CCCO)C(C3C(=O)N(C(N)=O)C(=O)C32)C1c1cccs1` (stereo unspecified) yielded a composite z-score of 0.89.
To `COC(=O)C(CC#Cc1ccc2c(c1)[C@]1(C(=O)N2)[C@H](C(=O)O)[C@H]2C(=O)O[C@H](c3ccccc3)[C@H](c3ccccc3)N2[C@@H]1c1ccccc1OCCO)C(=O)OC` belongs 0.396; to `CC(C)CCC[C@@H](C)[C@H]1CC[C@@]2(C)C3=C(CC[C@]12C)[C@@]1(C)CC[C@H](OC(=O)c2ccc(Br)cc2)C(C)(C)C1CC3` (stereo partly specified), -0.0542.
To `Cc1ccc(S[C@]2(C(=O)NCCN3CCOCC3)CC(=O)N(Cc3ccccc3C(F)(F)F)[C@@H]2c2ccc(CO)cc2I)cc1` belongs -0.145.
To `CCCCN1CC=CC23O[C@@H]4C=CCOC(=O)[C@@H]4[C@H]2C(=O)N(CCCO)[C@@H]3C1=O` (stereo partly specified) belongs -0.145; to `C=C[C@@H](C)[C@H](OC(=O)Nc1ccc(SC)cc1)c1ccc(OCCO)cc1`, -0.136.
`O=c1cccc(-c2cccc(Cl)c2)o1`: the composite z-score is -0.0927.
To `Cc1ccc(S[C@]2(C(=O)NCC(F)(F)F)CC(=O)N(Cc3ccccc3)[C@@H]2c2ccc(CO)cc2)cc1` belongs -0.137; to `COc1ccc([Si](C)(C)[C@H]2[C@H](CC(=O)N3Cc4ccccc4C[C@H]3CO)O[C@@]3(C(=O)N(Cc4cccc(N5CCCCC5=O)c4)c4ccccc43)[C@@H]2C)cc1`, 0.02; to `O=C1OCC=C[C@H]2OC34C=CCN(Cn5nnc6ccccc65)C(=O)[C@H]3N(CCCCCCO)C(=O)[C@@H]4[C@@H]12` (stereo partly specified), -0.0356.
To `COCCOC(=O)N1C(=O)[C@@]2(c3cc(C#Cc4ccc(OC)cc4)ccc31)[C@H](C(=O)N1CCN(c3ncccn3)CC1)[C@H]1C(=O)O[C@H](c3ccccc3)[C@H](c3ccccc3)N1[C@@H]2c1ccccc1OCCO` belongs -0.0917.
Take `O=C1C2C=CC(C(O)c3cc(C(F)(F)F)cc(C(F)(F)F)c3)N(Nc3ccc([N+](=O)[O-])cc3)C2C(=O)N1c1ccccc1` (stereo unspecified): the composite z-score was -0.0229.
To `CCOC(=O)C[C@H]1[C@H](OC(=O)Cc2ccc3c(c2)OCO3)[C@@H](NC(=O)Cc2ccc(OC)cc2)c2cc(OCCCO)ccc2N1C(=O)c1ccccc1` belongs -0.0846.
For the compound `O=C1NCC(=O)N2[C@@H]1C[C@@H](C(=O)O)[C@H]2c1ccc(O)cc1`, the composite z-score is 0.0875.
To `C=C(COC)/C(=C/C[C@@H](OC(=O)c1ccncc1)c1cccc(OCCO)c1)c1cnc2ccccc2c1` belongs 0.266; to `CCOC(=O)C[C@H]1[C@H](OC(=O)c2ccccc2-c2ccccc2)[C@@H](NC(=O)c2ccc3ccccc3n2)c2cc(OCCCO)ccc2N1C(=O)c1ccc2ccccc2n1`, -0.269; to `[N-]=[N+]=NCc1ccccc1C[C@]1(C(=O)NCC(O)CO)N=C(c2ccc(OCCCO)cc2)O[C@H]1c1ccccc1CN=[N+]=[N-]` (stereo partly specified), 0.054.
To `C[n+]1ccc(CCCO)cc1` belongs 0.181; to `CCCC[C@@H]1C[C@H]1[C@@H](NC(=O)c1ccccc1)c1ccc(Cl)cc1`, -0.204.
To `C=C(CCCC)/C(=C/C[C@@H](OC(C)=O)c1ccc(CO)o1)c1cc(C(=O)OC)ccc1OC` belongs -0.134.
As for `CC(C)OC(=O)CC(=O)CC(O)c1cccc(C#N)c1` (stereo unspecified), the composite z-score came out at 0.237.
To `COC(=O)[C@@]1(Cc2ccccc2)[C@H]2c3cc(C(=O)N4CCCC4)[nH]c3C[C@H]2CN1C(=O)c1ccccc1` belongs 0.134.
To `COc1c(C)cc(-c2cc3c(c(-c4ccccc4)n2)[Si](C(C)C)(C(C)C)OC3)cc1C` belongs 0.0008; to `C=CC[C@@]1(C(=O)N2CCCCC2)N=C(c2ccc(OCCCO)cc2)O[C@@H]1c1ccccc1`, 0.361.
To `CN(C)CCCNC(=O)[C@@H]1c2ccccc2C(=O)N(Cc2ccc(OC(F)(F)F)cc2)[C@H]1c1ccc(CO)cc1` belongs -0.0654.
